Experimental data as given in the supplement of paper PMC6555819.

Assays:
Assay in all cases: PBM binding z-score (relative to random genomic background probes); higher = stronger binding; sequences stand for … in GC…GCGATTGACAGCGTAGAATGAAGG
[1] = test system: FXR:RXRa (NR concentration 270 nM, RXRa partner concentration 90 nM)
Outline: (§1)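 Scanned fluorescence from custom Agilent 4×180K protein-binding microarrays was regression-normalized. Binding z-scores use random background probes as reference. Ligand-free nuclear receptor dimers were incubated on the arrays for 1 h and detected with antibodies against each partner (one per run).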

[2] = test system: LXRa:RXRa (NR concentration 270 nM, RXRa partner concentration 90 nM)
Outline: as §1

[3] = test system: LXRa homodimer (NR concentration 270 nM)
Outline: as §1

[4] = test system: LXRb:RXRa (NR concentration 270 nM, RXRa partner concentration 90 nM)
Outline: as §1

[5] = test system: LXRb homodimer (NR concentration 270 nM)
Outline: as §1

[6] = test system: PPARa:RXRa (NR concentration 270 nM, RXRa partner concentration 90 nM)
Outline: as §1

[7] = test system: PPARg:RXRa (NR concentration 180 nM, RXRa partner concentration 90 nM)
Outline: as §1

[8] = test system: PPARg:RXRa 270nM:90nM, anti-RXR (NR concentration 270 nM, RXRa partner concentration 90 nM)
Outline: as §1

[9] = test system: PPARg:RXRa 30nM:10nM, anti-RXR (NR concentration 30 nM, RXRa partner concentration 10 nM)
Outline: as §1

[10] = test system: PPARg:RXRa 90nM:30nM, anti-RXR (NR concentration 90 nM, RXRa partner concentration 30 nM)
Outline: as §1

[11] = test system: PPARg:RXRa DBDmut IVT, anti-RXR (DBD mutation: RXRa K156A/R161A, NR concentration 270 nM, RXRa partner concentration 90 nM)
Outline: as §1

[12] = test system: PPARg:RXRa IVT, anti-PPARg (NR concentration 270 nM, RXRa partner concentration 90 nM)
Outline: as §1

[13] = test system: PPARg DBDmut:RXRa IVT, anti-PPARg (DBD mutation: PPARg1 K132A/R137A, NR concentration 270 nM, RXRa partner concentration 90 nM)
Outline: as §1

[14] = test system: PPARg DBDmut IVT, anti-PPARg (DBD mutation: PPARg1 K132A/R137A, NR concentration 270 nM)
Outline: as §1

[15] = test system: PPARg homodimer (NR concentration 180 nM)
Outline: as §1

[16] = test system: PXR:RXRa (NR concentration 270 nM, RXRa partner concentration 90 nM)
Outline: as §1

[17] = test system: PXR homodimer (NR concentration 270 nM)
Outline: as §1

[18] = test system: RARa:RXR (NR concentration 270 nM, RXRa partner concentration 90 nM)
Outline: as §1

[19] = test system: RARa homodimer (NR concentration 270 nM)
Outline: as §1

[20] = test system: RARb:RXRa (NR concentration 270 nM, RXRa partner concentration 90 nM)
Outline: as §1

| Sequence | PBM binding z-score [1] | PBM binding z-score [2] | PBM binding z-score [3] | PBM binding z-score [4] | PBM binding z-score [5] | PBM binding z-score [6] | PBM binding z-score [7] | PBM binding z-score [8] | PBM binding z-score [9] | PBM binding z-score [10] | PBM binding z-score [11] | PBM binding z-score [12] | PBM binding z-score [13] | PBM binding z-score [14] | PBM binding z-score [15] | PBM binding z-score [16] | PBM binding z-score [17] | PBM binding z-score [18] | PBM binding z-score [19] | PBM binding z-score [20] |
| --- | --- | --- | --- | --- | --- | --- | --- | --- | --- | --- | --- | --- | --- | --- | --- | --- | --- | --- | --- | --- |
| TAGTCTAGGTCATTGGGCCAGTATAGTACGCATC | 4.44 | 4.2 | 2.26 | 2.54 | 2.53 | 4.28 | 5.91 | 4.82 | 3 | 4.56 | 5.99 | 6.49 | 2.81 | 2.94 | 3.92 | 1.95 | 0.361 | 2.72 | 1.24 | 3.81 |
| CATACAGAGTCAGCTAGGCCAGAGTAGGGACGGC | -0.451 | -0.383 | -0.608 | -0.891 | -0.106 | -0.478 | 0.472 | -0.324 | -0.369 | -0.479 | -0.267 | 0.0883 | 0.15 | 0.197 | -0.174 | -0.875 | -0.632 | -0.635 | -0.132 | 0.148 |
| TCGAGTAGGTTACCAATGGCGCATTCAGCTTTCT | 0.273 | 0.571 | -0.489 | 0.382 | -0.736 | 0.977 | 0.185 | 1.23 | 1.11 | 1.17 | 3.69 | 2.51 | 0.479 | -0.462 | -0.236 | 0.00763 | -0.811 | 0.064 | -0.676 | 0.628 |
| TCATATAGGTAACGGTGAAAGTCGAACGATATGA | 0.511 | 0.386 | -0.274 | 0.302 | -0.326 | 1.52 | 1.63 | 2.54 | 3.34 | 2.78 | 4.89 | 4.04 | 1.45 | 1.23 | -0.0318 | 0.0146 | -0.0521 | 0.23 | 0.533 | 0.479 |
| TATACAGGGTCGAAGGCCAGAGTACGAATGTCGA | 1.27 | 1.32 | -0.263 | 1.01 | 0.799 | 2.44 | 2.45 | 3.28 | 1.28 | 2.65 | -0.348 | 1.5 | 1.05 | 0.465 | 0.74 | 1.01 | -0.0237 | 1.61 | -0.116 | 1.75 |
| TTACCAAGGTGAGCTGAGGTCGTTGATCCAACTC | 2.68 | 1.31 | -0.429 | 0.771 | -0.932 | 1.75 | 0.0695 | 0.731 | -0.00962 | 0.482 | 1.28 | 2.17 | -0.497 | -0.723 | -0.21 | 4.78 | 0.329 | 1.72 | -1.01 | 1.93 |
| CCTACTGGGCCAGAGGTCATTGATTCCAATGCTC | 3.89 | 4.31 | 4.08 | 4.28 | 0.315 | 5.3 | 9.61 | 8.53 | 9.24 | 9.4 | 3.69 | 4.99 | 0.0395 | -0.7 | 2.97 | 4.8 | 1.58 | 4.62 | 0.505 | 3.63 |
| AATACAGGGTCACCGTAGGCCAGAGTACGCACAG | 7.2 | 6.43 | 1.2 | 4.96 | 0.78 | 6.14 | 7.71 | 6.83 | 3.15 | 5.65 | 3.34 | 4.88 | 1.63 | 0.332 | 2.04 | 4.97 | 0.366 | 5.28 | 0.752 | 4.8 |
| CCTATTAGTTGACGATAAGGGCAACCGAAGCTCG | 0.29 | 0.114 | -0.102 | 0.152 | 0.201 | 0.204 | 0.482 | 0.0797 | 0.0506 | 0.157 | 0.107 | -0.036 | 0.257 | 0.471 | 1.85 | 0.261 | 0.241 | 0.847 | 1.05 | 1.33 |
| AATACAGGGTCACTAGACCAGAGTAGGTACGAAT | 5.74 | 4.72 | 0.962 | 3.65 | 0.659 | 5.33 | 6.24 | 5.76 | 2.72 | 4.31 | 2.98 | 4.48 | 1.64 | 0.757 | 1.41 | 3.05 | 0.6 | 4.02 | 0.657 | 4.12 |
| AATACAGGGTCATCGTAGGCCAGAGCACGCACAG | 7.49 | 6.27 | 2.28 | 4.72 | 1.31 | 5.79 | 6.53 | 6.08 | 3.29 | 4.98 | 2.92 | 4.29 | 2.99 | 0.869 | 3.33 | 4.96 | 0.778 | 5.48 | 0.827 | 4.21 |
| TTTATTAGTTGAAGGGCAACCGACGAGTCCGTTT | 0.831 | 0.834 | 0.746 | 0.739 | 0.614 | 0.899 | 0.644 | 1.71 | 1.09 | 1.95 | 0.976 | 0.967 | 0.878 | 1.23 | 1.41 | 0.818 | 1.45 | 0.575 | 1.48 | 1.68 |
| CATACAGGGTCAGCTTGGCCAGAGTAGGGACGGC | 4.12 | 2.73 | -0.212 | 1.86 | 0.138 | 4.1 | 2.78 | 2.88 | 0.385 | 1.57 | 1.04 | 2.5 | 0.91 | 0.462 | 1.09 | 2.01 | -0.3 | 2.93 | 0.544 | 3.99 |
| ACTATCAGGCCAAGTTTGGGTCACTCAAACAAAG | 0.363 | 0.344 | -0.188 | 0.871 | 0.576 | 1.51 | 0.155 | 0.318 | -0.0574 | 0.171 | 0.297 | 1.51 | 1.26 | 0.453 | 1 | 0.896 | 0.251 | 1.83 | -0.177 | 2.12 |
